25 compounds from ChEMBL document CHEMBL4296182, “CO-ADD screening of NIH NCI Diversity Set V” can be followed below.

For part of these data: Results with a measured potency or affinity are listed apart.

Experiment [1] deals with Staphylococcus aureus. The experiment is described as follows: Antibacterial activity against Staphylococcus aureus MRSA ATCC 43300 (CO-ADD:GP_020); MIC in CAMBH media using NBS plates, by Resazurin F(560/590). The experiment is classed as functional. As to conditions: Concentration 20 uM, ASSAY_TEST Inhibition of Bacterial Growth, detection method Resazurin, Fluorescence (ex560/em590), MEDIA CAMHB, plate type 384well, CORNING #3640, time 18 hr.

Experiment [2] deals with Acinetobacter baumannii. The experiment is described as follows: Antibacterial activity against Acinetobacter baumannii ATCC 19606 (CO-ADD:GN_034); MIC in CAMBH media using NBS plates, by Resazurin F(560/590). The experiment is classed as functional. As to conditions: Concentration 20 uM, ASSAY_TEST Inhibition of Bacterial Growth, detection method Resazurin, Fluorescence (ex560/em590), MEDIA CAMHB, plate type 384well, CORNING #3640, time 18 hr. Background: Alamar Blue is a resazurin reagent that responds to reducing activity.

Experiment [3] concerns Escherichia coli. In words: Antibacterial activity against Escherichia coli ATCC 25922 (CO-ADD:GN_001); MIC in CAMBH media using NBS plates, by Resazurin F(560/590). The experiment is classed as functional. As to conditions: Concentration 20 uM, ASSAY_TEST Inhibition of Bacterial Growth, detection method Resazurin, Fluorescence (ex560/em590), MEDIA CAMHB, plate type 384well, CORNING #3640, time 18 hr.

Experiment [4] relates to Klebsiella pneumoniae. As to conditions: Concentration 20 uM; ASSAY_TEST Inhibition of Bacterial Growth; detection method Absorption (OD600); MEDIA CAMHB; plate type 384well; NBS; CORNING #3640; time 18 hr.
The test system of experiment [5] is Candida albicans. The settings on record: 20 µM.
Experiment [6] relates to Cryptococcus neoformans. The settings on record: Concentration 20 uM; ASSAY_TEST Inhibition of Fungal Growth; detection method Resazurin; Absorption (OD600-OD570); plate type 384well; NBS; CORNING #3640.

The term Inhibition denotes the drop in the measured response relative to a control, in per cent. As to `CC(C)c1ncc(CO)n1Cc1c(Cl)cccc1Cl`, the Inhibition in experiment [1] was 10.51%; in experiment [2], 3.11%; in experiment [3], 9.5%; in experiment [4], 7.27%; in experiment [5], 0.71%; in experiment [6], -9.37%.

As to `N#Cc1cnn(-c2cccc(Cl)c2)c1-n1cccc1`, the Inhibition in experiment [1] was 7.59%; in experiment [2], -21.29%; in experiment [3] it was 14.62%; in experiment [4], 3.39%; in experiment [5], 9.39%; in experiment [6], -16.73%.

Turning to `COc1c(NC=O)c2c(c([N+](=O)[O-])c1OC)C(=O)OC2`, the Inhibition amounted to 1.34% in experiment [1]; 7.55% in experiment [2]; 3.05% in experiment [3]; 24.74% in experiment [4]; 5.38% in experiment [5]; 2.82% in experiment [6].

As to `c1ccc2[nH]c(-c3ccncc3)nc2c1`, the Inhibition in experiment [1] was 11.19%; in experiment [2], -5.55%; in experiment [3] it was 7.11%; in experiment [4], 18.73%; in experiment [5] it was -0.07%; in experiment [6], -8.67%.

In the case of `NC(=O)c1ccccc1NC(=O)COc1ccc(Cl)cc1`, the Inhibition is 16.24% in experiment [1]; 7.59% in experiment [2]; 9.93% in experiment [3]; 7.02% in experiment [4]; 1.18% in experiment [5]; -8.55% in experiment [6].

For `Cc1nc(SCC(=O)O)n[nH]1` [TIAZOTIC ACID], the Inhibition is 14.48% in experiment [1]; -8.95% in experiment [2]; 7.99% in experiment [3]; 14.92% in experiment [4]; 2.04% in experiment [5]; -0.18% in experiment [6].

Take `CC(=O)Nc1c(C)cc(OCC(=O)O)cc1C`: the Inhibition in experiment [1] is 2.34%; in experiment [2] it was -5.79%; in experiment [3], 3.28%; in experiment [4] it was 20.93%; in experiment [5], 1.74%; in experiment [6] it was -9.89%.

For the compound `O=C1OCC/C1=C\c1ccc(O)cc1`, the Inhibition in experiment [1] is -0.41%; in experiment [2], -7.68%; in experiment [3], 4.86%; in experiment [4] it was 11.2%; in experiment [5], 3.18%; in experiment [6], 0.19%.

In the case of `NC(=O)C1=CC2C3C=CC2(O)C(=O)OC3O1` (stereo not given), the Inhibition in experiment [1] was -0.72%; in experiment [2], 9.98%; in experiment [3], -7.05%; in experiment [4], 15.67%; in experiment [5], 3.39%; in experiment [6], 2.22%.

Consider `O=[N+]([O-])c1cc(-c2cccnc2)[nH]n1`, for which the Inhibition in experiment [1] was -4.13%; in experiment [2], -4.27%; in experiment [3] it was 2.34%; in experiment [4], 30.86%; in experiment [5], 1.12%; in experiment [6] it was -1.42%.

In the case of `c1ccc(-c2ccc3c(c2)NC(C2Nc4cc(-c5ccccc5)ccc4O2)O3)cc1` (stereo not given), the Inhibition in experiment [1] is 3.85%; in experiment [2], 1.02%; in experiment [3], 2.77%; in experiment [4], 24.34%; in experiment [5], -1.54%; in experiment [6], -14.91%.

Take `C(=C\CSc1ccccn1)/CSc1ccccn1`: the Inhibition in experiment [1] is 10.81%; in experiment [2], -13.92%; in experiment [3], 9.4%; in experiment [4] it was 8.71%; in experiment [5], 2.49%; in experiment [6], -12.06%.

As to `CCCCn1c(OC(=S)N(CC)CC)cc(C)nc1=S`, the Inhibition in experiment [1] is 3.12%; in experiment [2] it was 15.13%; in experiment [3], -6.8%; in experiment [4] it was 13.25%; in experiment [5] it was 7.15%; in experiment [6], -2.34%.

Take `CSC(=N)NS(=O)(=O)c1ccc(NC(C)=O)cc1`: the Inhibition is 1.24% in experiment [1]; -21.01% in experiment [2]; 12.78% in experiment [3]; 3.27% in experiment [4]; 0.03% in experiment [5]; -9.44% in experiment [6].

Consider `Cc1nc(NCc2ccccc2)c2cc[nH]c2n1` [ROLODINE], for which the Inhibition in experiment [1] was -1.89%; in experiment [2] it was -12.81%; in experiment [3], 4.8%; in experiment [4] it was 9.06%; in experiment [5], 2.35%; in experiment [6], -8.43%.

With `NC(=S)NC(=O)c1ccccc1`, the Inhibition in experiment [1] is 15.19%; in experiment [2], -5.77%; in experiment [3], 13.89%; in experiment [4], 14.46%; in experiment [5] it was 2.89%; in experiment [6] it was -5.13%.

Turning to `CCCCN1C(=O)CC2CCOC21C` (stereo not given), the Inhibition in experiment [1] is 9.16%; in experiment [2], -12.54%; in experiment [3], 6.99%; in experiment [4], 9.62%; in experiment [5] it was 10.6%; in experiment [6] it was -12.41%.

Turning to `O=C(Nc1cccc2ccccc12)c1ccccc1`, the Inhibition is 1.57% in experiment [1]; -13.68% in experiment [2]; 5.05% in experiment [3]; -4.37% in experiment [4]; 0.1% in experiment [5]; -4.91% in experiment [6].

With `CC(C)(C)C1=NN=C2c3ccccc3C(=O)C21` (stereo not given), the Inhibition in experiment [1] was -4.27%; in experiment [2], 3.03%; in experiment [3], -6.26%; in experiment [4], 1.25%; in experiment [5], 5.03%; in experiment [6], -9.6%.

As to `COc1cc2c(cc1OC)[N+]([O-])=C(c1ccccc1)C2=O`, the Inhibition in experiment [1] was 11.49%; in experiment [2] it was -5.23%; in experiment [3] it was 9.41%; in experiment [4], -2.97%; in experiment [5] it was 13.8%; in experiment [6], -4.84%.

For the compound `Cc1c([N+](=O)[O-])oc2c1C(=O)NCCC2`, the Inhibition in experiment [1] was 15.45%; in experiment [2], 5.11%; in experiment [3], 5.84%; in experiment [4], 9.17%; in experiment [5], 2.94%; in experiment [6] it was -11.37%.

On to `COc1cc(NC(C)=O)c2ncccc2c1Br`, for which the Inhibition in experiment [1] was 8.44%; in experiment [2] it was -11.34%; in experiment [3], 10.55%; in experiment [4] it was 15.6%; in experiment [5] it was 6.33%; in experiment [6], -16.73%.

For `Cc1nc(S)nc(O)c1Cc1c(O)ccc2ccccc12`, the Inhibition in experiment [1] is -11.57%; in experiment [2], -9.92%; in experiment [3] it was 5.55%; in experiment [4], 6.39%; in experiment [5], 20.9%; in experiment [6], -9.2%.

Regarding `NC(=O)c1ccccc1NC(=O)c1ccccc1Cl`, the Inhibition in experiment [1] is -3.45%; in experiment [2] it was -12.19%; in experiment [3] it was 7.56%; in experiment [4], 6.89%; in experiment [5] it was 2.67%; in experiment [6] it was -15.77%.

As to `Nc1ccc(-c2nc3nc(N)nc(N)c3nc2-c2ccc(N)cc2)cc1`, the Inhibition was 11.99% in experiment [1]; -8.41% in experiment [2]; -0.05% in experiment [3]; 5.53% in experiment [4]; 0.39% in experiment [5]; -7.52% in experiment [6].
